Experimental data from PubChem BioAssay (NCI).
The panel holds about 83,000 compounds, 20% with a hit somewhere; the sample as a whole holds those more often.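 Plates (96-well) were seeded with cells, treated with compound at one concentration, and incubated for 48 hours before percent growth was determined.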 A number with no mark means an inactive call. Active and inactive are the calls of the source. Rule for the calls: active = growth percent below 10; inactive = the rest.

Tests used:
Assay in all cases: NCI-60 one-dose screen, 48 h (100 = growth as untreated, 0 = no growth, -100 = all killed)
Details in all cases: 10 µM unless noted
BT-549 breast = system: BT-549 breast
SW-620 colon = system: SW-620 colon
MCF7 breast = system: MCF7 breast
HCT-116 colon = system: HCT-116 colon
HCC-2998 colon = system: HCC-2998 colon
MDA-MB-435 melanoma = system: MDA-MB-435 melanoma
KM12 colon = system: KM12 colon

Compound | growth (BT-549 breast) [%] | growth (SW-620 colon) [%] | growth (MCF7 breast) | growth (HCT-116 colon) | growth (HCC-2998 colon) | growth (MDA-MB-435 melanoma) [%] | growth (KM12 colon) [%]
CCOC(Cc1c(N)[nH]c(=S)[nH]c1=O)OCC | 102 | 105 | 96.8% | 103% | 113% | – | –
N#CCNc1ccccc1N | 87.2 | 100 | – | 85.3% | 96.9% | 106 | 94
O=C(O)c1ccccc1C(=O)OC1CCCC2CCCC21 (configuration not stated) | – | 111 | 94.6% | 112% | 98.5% | 118 | 106
COC(=O)c1ccc2c(c1)nc(-c1ccc(O)c(OC)c1)n2-c1cc(C(C)(C)C)[nH]n1 | 108 | 104 | 83.6% | 93.5% | 115% | – | 96.9
CN(C)c1nc(-c2ccco2)n2nc(-c3ccco3)cc2n1 | 94.3 | 93.4 | 28.3% | 91.6% | 88.5% | – | 61.3
Cn1c(=O)c2c(nc(Br)n2CCC(=O)Nc2ccc(F)cc2)n(C)c1=O | 91.8 | 103 | – | 85.5% | 103% | 108 | 107
CC1=CSC2=NCCN12 | – | 102 | 96.6% | 111% | 108% | 111 | 109
NC(=O)c1ccccc1NC(=O)c1ccccc1Cl | – | 108 | 115% | 103% | 116% | 105 | 105
C[n+]1c2ccccc2c(NC2CCNCC2)c2[nH]c3ccccc3c21 | – | 16.1 | 1.07% (active) | 4.09% (active) | -7.7% (active) | 30.9 | –
